Source: the supplement of paper PMC13380429

Test system: Vero E6 infected with SARS-CoV-2
Experiment: inhibition of SARS-CoV-2 cytopathic effect; higher = more antiviral protection, active = above 15
Conditions: 48 h

Measured: inhibition of SARS-CoV-2 cytopathic effect

COC(=O)/C=C/C(=O)OCCN1C(=O)CCC1=O [diroximel-fumarate]
inactive: 1 nM -3.18% | 8.33 nM -0.95% | 100 nM -3.4% | 833.33 nM -1.82% | 10000 nM 11.3%

Oc1cc(O)c2c(c1)O[C@H](c1ccc(O)c(O)c1)[C@H](O)[C@H]2c1c(O)cc(O)c2c1O[C@H](c1ccc(O)c(O)c1)[C@H](O)C2 [procyanidin-B-2]
inactive: 1 nM 2.26% | 8.33 nM 3.77% | 100 nM 2.22% | 833.33 nM 2.06% | 10000 nM -0.73%

CCN(CC)CC1CCCCN1CC(=O)N1c2ccccc2C(=O)Nc2cccnc21 (stereo not given) [otenzepad]
inactive: 1 nM 2.23% | 8.33 nM 3.08% | 100 nM -0.68% | 833.33 nM 5.55% | 10000 nM 0.04%

CCC(=O)NC[C@H](Cc1ccc(OCCc2nc(-c3ccccc3)oc2C)cc1)N/C(C)=C\C(=O)c1ccc(C(F)(F)F)cc1
inactive: 1 nM -1.03% | 8.33 nM 0.69% | 100 nM 0.66% | 833.33 nM 1.86% | 10000 nM 5.34%

C[C@@H](c1nc(-c2ccc(C#N)cc2)cs1)[C@](O)(Cn1cncn1)c1cc(F)ccc1F [isavuconazole]
inactive: 1 nM -2.38% | 8.33 nM -2.11% | 100 nM -0.9% | 833.33 nM 1.65% | 10000 nM 2.79%

Cc1c(C)c2c(c(C)c1OC(=O)CCC(=O)O)CC[C@@](C)(CCC[C@H](C)CCC[C@H](C)CCCC(C)C)O2 [D-alpha-tocopheryl-succinate]
inactive: 1 nM -5.51% | 8.33 nM -5.87% | 100 nM -7.06% | 833.33 nM -5.36% | 10000 nM -2.64%

Nc1ncnc2nc(-c3ccc(N4CCOCC4)nc3)cc(-c3cccc(Br)c3)c12
inactive: 1 nM -0.77% | 8.33 nM -1.24% | 100 nM -5% | 833.33 nM -0.05% | 10000 nM -1.01%

N=C(N)NCc1cccc(I)c1 [iobenguane]
inactive: 1 nM -1.82% | 8.33 nM -0.29% | 100 nM 1.79% | 833.33 nM 2.26% | 10000 nM 6.21%

Cc1nnc2ccc(-c3cccc(C(F)(F)F)c3)nn12
inactive: 1 nM -0.37% | 8.33 nM 3.68% | 100 nM 2.78% | 833.33 nM 1.93% | 10000 nM 2.16%

CCCCCCCCCCCCCCCCCCO [octadecan-1-ol]
inactive: 1 nM -0.16% | 8.33 nM -0.19% | 100 nM -2.3% | 833.33 nM -2.63% | 10000 nM 2.04%

CCCCn1ccc(N2CCC(c3ccccc3)CC2)c(Cl)c1=O
inactive: 1 nM 1.82% | 8.33 nM 3.38% | 100 nM 1.99% | 833.33 nM 1.64% | 10000 nM -5.17%

[Cl][Ti][Cl].c1cc[cH-]c1.c1cc[cH-]c1 [titanocene-dichloride]
inactive: 1 nM 3.56% | 8.33 nM -0.14% | 100 nM 1.81% | 833.33 nM -1.85% | 10000 nM 0.26%

c1ccc(-c2oc3ncnc(NC[C@@H]4CCCO4)c3c2-c2ccccc2)cc1
inactive: 1 nM 0.95% | 8.33 nM 0.57% | 100 nM 0% | 833.33 nM 0.71% | 10000 nM 1.78%

Cn1ncc(Cl)c1-c1cc(C(=O)N[C@H](CN)Cc2ccc(F)c(F)c2)oc1Cl [uprosertib]
inactive: 1 nM -2.98% | 8.33 nM -0.16% | 100 nM -1.46% | 833.33 nM 0.21% | 10000 nM -3.53%

CCN(CC)CCOc1ccccc1C(=O)CCc1ccccc1 [etafenone]
inactive: 1 nM 1.2% | 8.33 nM 0.17% | 100 nM -0.61% | 833.33 nM 0.23% | 10000 nM -3.07%

COc1ccc(CCC(=O)c2c(O)cc(O[C@@H]3O[C@H](CO)[C@@H](O)[C@H](O)[C@H]3O[C@@H]3O[C@@H](C)[C@H](O)[C@@H](O)[C@H]3O)cc2O)cc1O [Neohesperidin dihydrochalcone (Nhdc)]
inactive: 1 nM -1.62% | 8.33 nM -3.36% | 100 nM -1.21% | 833.33 nM 0.9% | 10000 nM -1.64%

Cn1ncc(Cl)c1-c1cc(C(=O)N[C@H](CN)Cc2cccc(F)c2)sc1Cl
inactive: 1 nM 0.2% | 8.33 nM -1.05% | 100 nM -0.95% | 833.33 nM -0.24% | 10000 nM -2.44%

COc1ccc(CC(=O)NC(/N=C(\NC#N)Nc2cccc3ncccc23)C(C)(C)C)cc1OC (stereo not given)
inactive: 1 nM -0.32% | 8.33 nM 1.83% | 100 nM 1.99% | 833.33 nM 1.34% | 10000 nM -0.99%

CCOC(=O)N1CCC(=C2c3ccc(Cl)cc3CCc3cccnc32)CC1 [loratadine]
inactive: 1 nM 1.77% | 8.33 nM 0.5% | 100 nM 0.11% | 833.33 nM -0.88% | 10000 nM -4.61%

COc1ccc(N(C)c2nc(C)nc3ccccc23)cc1 [verubulin]
inactive: 1 nM 0.84% | 8.33 nM 2.34% | 100 nM -2.32% | 833.33 nM 2.89% | 10000 nM 2.5%

CCN(C)C(=O)Oc1cccc([C@H](C)N(C)C)c1 [rivastigmine]
inactive: 1 nM -1.4% | 8.33 nM 0.73% | 100 nM 2.11% | 833.33 nM -1.22% | 10000 nM -1.56%

CC(N)C12CC3CC(CC(C3)C1)C2 (stereo not given) [rimantadine]
inactive: 1 nM -2.29% | 8.33 nM -2.48% | 100 nM -4.1% | 833.33 nM -5.56% | 10000 nM -5.71%

CC(C)(C)NCC(O)c1cc(Br)no1 (stereo not given) [broxaterol]
inactive: 1 nM -1.51% | 8.33 nM -0.09% | 100 nM -1.23% | 833.33 nM -0.44% | 10000 nM -2.74%

O=c1oc2ccccc2c(O)c1Cc1c(O)c2ccccc2oc1=O [dicoumarol]
inactive: 1 nM 0.87% | 8.33 nM 0.88% | 100 nM -0.82% | 833.33 nM 1.35% | 10000 nM 3.32%

Cc1ccccc1/N=N/c1ccc(NC(=O)c2ccnn2C)c(C)c1
inactive: 1 nM -1.46% | 8.33 nM 0.89% | 100 nM 1.16% | 833.33 nM 2.03% | 10000 nM 0.48%

CCc1ccccc1OC[C@@H](O)CN[C@H]1CCCc2ccccc21
inactive: 1 nM -1.78% | 8.33 nM -0.44% | 100 nM -3.44% | 833.33 nM -0.6% | 10000 nM -4.25%

CC(C)NNC(=O)c1ccncc1 [iproniazid]
inactive: 1 nM 0.77% | 8.33 nM -0.06% | 100 nM 0.89% | 833.33 nM 0.46% | 10000 nM -1.76%

NC(=O)c1cccc2cn(-c3ccc([C@@H]4CCCNC4)cc3)nc12 [niraparib]
inactive: 1 nM -0.28% | 8.33 nM 0.08% | 100 nM -1.61% | 833.33 nM 3.39% | 10000 nM 5.55%

CCCC(=O)O[C@]1(C(=O)COC(C)=O)CC[C@H]2[C@@H]3C[C@H](F)C4=CC(=O)C=C[C@]4(C)[C@@]3(F)[C@@H](O)C[C@@]21C [difluprednate]
inactive: 1 nM 1.05% | 8.33 nM 1.55% | 100 nM 1.52% | 833.33 nM 1.03% | 10000 nM 6.96%

CCCC(C)C1(CC)C(=O)NC(=O)NC1=O (stereo not given) [pentobarbital]
inactive: 1 nM 2.05% | 8.33 nM 2% | 100 nM 1.92% | 833.33 nM -1.44% | 10000 nM -1.04%

Cc1cc(C(=O)Nc2cc(Oc3ccc4nc(NC(=O)C5CC5)cn4n3)ccc2C)n(C)n1
inactive: 1 nM -0.96% | 8.33 nM -3.26% | 100 nM -4.84% | 833.33 nM -7.63% | 10000 nM -4.87%

CCCCC/N=c1\ccn(Cc2ccccc2)c2ccccc12
inactive: 1 nM -2.64% | 8.33 nM -0.49% | 100 nM -2.77% | 833.33 nM -0.71% | 10000 nM -9.28%

N#Cc1ccc(NCCNCC(=O)N2CCC[C@H]2C#N)nc1
inactive: 1 nM 0.59% | 8.33 nM 2.4% | 100 nM -0.06% | 833.33 nM 3.35% | 10000 nM 2.5%

CC(C)(OCc1nn(Cc2ccccc2)c2ccccc12)C(=O)O [bindarit]
inactive: 1 nM -0.08% | 8.33 nM -0.77% | 100 nM 0.47% | 833.33 nM -2.78% | 10000 nM -0.8%

NS(=O)(=O)c1nn2cc(-c3ccccc3)nc2s1
inactive: 1 nM 8.11% | 8.33 nM 1.76% | 100 nM 0.85% | 833.33 nM 0.07% | 10000 nM 0.7%

CN(C)CCCN1c2ccccc2CCc2ccccc21 [imipramine]
inactive: 1 nM -4.38% | 8.33 nM 1.76% | 100 nM -1.33% | 833.33 nM -2.74% | 10000 nM -4.2%

CCN(CC)C(=O)N[C@H]1C=C2c3cccc4[nH]cc(c34)C[C@H]2N(C)C1 [lisuride]
inactive: 1 nM -0.02% | 8.33 nM 2.67% | 100 nM 0.39% | 833.33 nM 7.27% | 10000 nM -0.37%

O=C1NC(=S)NC(=O)C1C(=O)Nc1ccccc1 [merbarone]
inactive: 1 nM -0.86% | 8.33 nM -1.86% | 100 nM -0.15% | 833.33 nM -0.03% | 10000 nM 1.95%

CCCCCCCCCC(=O)OCCN1CCN(CCCN2c3ccccc3Sc3ccc(C(F)(F)F)cc32)CC1 [fluphenazine-decanoate]
inactive: 1 nM -6.37% | 8.33 nM -5.38% | 100 nM -8.72% | 833.33 nM -10.3% | 10000 nM -9.75%

O=[N+]([O-])c1nccn1CC(O)CN1CCCCC1 (stereo not given) [pimonidazole]
inactive: 1 nM 0.08% | 8.33 nM 0.87% | 100 nM 1.45% | 833.33 nM 2.08% | 10000 nM -0.59%
